# Screens as filed in PubChem.
# KCNQ2 inh = rat KCNQ2 potassium channel inhibitors, primary screen, cell-based, CHO-K1, FluxOR thallium flux, B-score; Potassium voltage-gated channel subfamily KQT member 2 (Rattus norvegicus), O88943; 20 min; stronger effect = lower value; B-score at 10 µM; 310,000 tested, 1.1% active;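 active = fluorescence ratio B-score at most minus 3 library SDs, with starting brightness B-score within 2 library SDs, cut at about -5.5 in these data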
# Target sequence (O88943 whole entry, looked up): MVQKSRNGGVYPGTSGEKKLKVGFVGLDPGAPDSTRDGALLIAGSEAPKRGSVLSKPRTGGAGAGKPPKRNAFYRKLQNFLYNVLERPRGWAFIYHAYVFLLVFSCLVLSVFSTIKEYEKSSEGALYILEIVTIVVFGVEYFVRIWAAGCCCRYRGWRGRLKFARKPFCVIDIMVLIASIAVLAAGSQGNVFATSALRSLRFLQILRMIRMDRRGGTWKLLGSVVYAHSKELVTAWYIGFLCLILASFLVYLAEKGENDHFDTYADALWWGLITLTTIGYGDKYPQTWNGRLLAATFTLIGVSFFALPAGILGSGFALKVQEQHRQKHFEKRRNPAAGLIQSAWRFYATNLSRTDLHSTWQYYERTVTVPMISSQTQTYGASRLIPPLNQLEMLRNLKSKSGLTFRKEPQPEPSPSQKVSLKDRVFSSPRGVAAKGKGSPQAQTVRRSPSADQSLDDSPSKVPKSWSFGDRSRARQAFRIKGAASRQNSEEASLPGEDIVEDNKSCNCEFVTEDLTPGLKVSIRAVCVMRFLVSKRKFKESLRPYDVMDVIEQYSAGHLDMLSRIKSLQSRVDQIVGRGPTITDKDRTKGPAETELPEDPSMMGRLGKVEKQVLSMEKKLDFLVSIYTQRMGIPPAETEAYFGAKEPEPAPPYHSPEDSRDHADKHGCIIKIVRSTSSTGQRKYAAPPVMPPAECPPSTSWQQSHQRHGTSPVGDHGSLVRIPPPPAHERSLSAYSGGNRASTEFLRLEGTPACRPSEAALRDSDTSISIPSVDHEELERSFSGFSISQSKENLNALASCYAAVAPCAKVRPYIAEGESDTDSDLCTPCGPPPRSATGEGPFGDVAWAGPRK
# KCNQ2 pot = potentiators of rat KCNQ2 potassium channel; 310,000 tested, 0.54% active; AID 2239, 2010; B-score at 10 µM; CHO-K1 KCNQ2, FluxOR thallium flux fluorescence; stronger effect = higher value;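 active = fluorescence ratio B-score at least 3 SD of library B-scores, with initial fluorescence B-score within 3 of them, cut at about 5.3 in these data; same plate scores as AID 2156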;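 note: B-score of peak minus minimum over baseline fluorescence ratio after K+ and Tl+ stimulus; positive B-score means potentiation of KCNQ2 with more thallium influx and brighter signal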
# KCNQ2 inh conf = rat KCNQ2 potassium channel inhibitors, confirmation, cell-based, thallium flux; shares compounds with KCNQ2 inh; KCNQ2-expressing cells, inhibition; stronger effect = lower value; activity change, negative = inhibition, % at 10 µM; 1,000 tested, 57% active
# KCNQ1 spec = human KCNQ1 channel inhibition, counter-screen for KCNQ2 inhibitor project, cell-based, FluxOR thallium flux; shares compounds with KCNQ2 inh; KCNQ1-expressing cells, FluxOR thallium flux fluorescence; stronger effect = lower value; activity change, negative = inhibition, % at 10 µM; 1,000 tested, 15% active; AID 493026, 2011;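 active = activity change at least 3 SD of negative controls below their mean in both duplicate wells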;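 note: CHO cells stably transfected with KCNQ1 and depolarized by potassium stimulus; peak minus minimum fluorescence over baseline after thallium addition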
# CHO Tl ctr = thallium flux change in parental CHO cells, counter-screen for KCNQ2 inhibitor project; shares compounds with KCNQ2 inh; stronger effect = lower value; activity change, % at 10 µM; 1,000 tested, 14% active; AID 493029, 2011
# KCNQ2 patch conf = rat KCNQ2 channel inhibitors, confirmation, cell-based, automated patch clamp, single concentration | shares compounds with KCNQ2 inh | KCNQ2-expressing cells, automated patch clamp current | calls only at 10 µM | 550 tested, 49% active | AID 588531, 2011
# Hits are given with their value; 0 = inactive; - = no result given; + = active, no number. Rows were chosen to be rich in hits. Some 1.6% of all compounds tested hit in one or more screens of this group. Unless noted, the rule behind the calls is not given here.
SMILES,KCNQ2 inh,KCNQ2 pot,KCNQ2 inh conf,KCNQ1 spec,CHO Tl ctr,others
Cc1ccc(-c2nc(-c3nccc4ccccc34)oc2-c2ccccc2)cc1,-9.17,0,-27.5%,0,0,KCNQ2 patch conf=0
NC(=NCCc1c[nH]c2ccccc12)NS(=O)(=O)c1ccc(F)cc1,0,0,-,-,-,
COc1ccc(C(=O)COC(=O)CCNS(=O)(=O)c2ccccc2)c(OC)c1,0,0,-,-,-,
O=[N+]([O-])c1c(NCCCO)cc(Sc2nc3ccccc3s2)c2nonc12,0,-,-,-,-,
COc1cccc(NC(=O)COC(=O)Cc2ccc(Cl)cc2)c1,0,0,-,-,-,
CC(/C=N/Nc1nc(N2CCCCC2)nc(N2CCCCC2)n1)=C\c1ccccc1,-8.2,0,-34%,-34%,-26%,KCNQ2 patch conf=0
N#Cc1ccc(/C=C/C(=O)c2cccnc2)cc1,-11,0,-29%,0,0,KCNQ2 patch conf=0
COCn1c(-c2ccc(OC)c(OC)c2)nc2ccccc21,0,-,-,-,-,
C=CCn1c(SCc2c(C)noc2C)nc2sc3c(c2c1=O)CCCC3,0,-,-,-,-,
CCc1ccc(NC(=O)CCc2ccc(CC)o2)cc1,0,0,-,-,-,
CCOC(CCn1c(SCc2cccc([N+](=O)[O-])c2)nc2ccccc2c1=O)OCC,-7.3,0,0,0,0,
FC(F)(F)c1cccc(Oc2nc(-c3ccccc3)nnc2C(F)(F)F)c1,0,-,-,-,-,
c1cc2c(cc1C1CCCCC1)c1c3n2CCCNC3CCC1 (stereo not given),-11.8,0,-34.0%,0,0,KCNQ2 patch conf=0
Clc1ccc(CSc2cc3c(nn2)-c2ccccc2CC3)cc1Cl,-8.3,0,-27%,0,0,KCNQ2 patch conf=0
O=C(CCNc1cccc(F)c1)c1cccc([N+](=O)[O-])c1,-6.71,0,0,0,0,
CC1CCN(C(=O)CSc2nc3c(c(=O)n(C)c(=O)n3C)n2C)CC1,0,0,-,-,-,
Cc1cc(C)cc(NC(=O)Cn2c(-c3ccccc3Cl)nc3ccccc32)c1,0,0,-,-,-,
CC(=O)c1cc2c(cc1NC(=O)c1ccc(Cl)cc1)OCCO2,0,0,-,-,-,
CCCOc1cc(N(CC)CC)ccc1/C=C(/C#N)c1nc2ccc(C)cc2[nH]1,0,-,-,-,-,
C/C(=N\NC(=S)NCc1ccccc1)c1ccc(C)o1,0,-,-,-,-,
NC(=O)c1ccsc1NC(=O)COC(=O)c1cc(Cl)ccc1O,0,0,-,-,-,
Cc1nc2ccc(NC(=O)c3cccc(S(=O)(=O)N(C)c4ccccc4)c3)cc2s1,0,-,-,-,-,
C1CCN(CCCNC2C3CC4CC(C3)CC2C4)C1 (stereo not given),0,-,-,-,-,
Fc1ccc2nc(Nc3nc4c(F)cc(F)cc4s3)sc2c1,0,0,-,-,-,
COc1cc(-c2nc3ccccn3c2NCc2ccccc2)ccc1SC1CCCCC1,-8.7,0,0,0,0,
SMILES,KCNQ2 inh,KCNQ2 pot,KCNQ2 inh conf,KCNQ1 spec,CHO Tl ctr,others
O=C(CSc1nnc(SCc2ccc(Cl)cc2)s1)N/N=C/c1ccc(Cl)cc1Cl,0,-,-,-,-,
CSc1nc(Cl)c(Cc2ccc(OCC(C)C)cc2)c(N2CCOCC2)n1,-6.8,0,-24%,0,0,KCNQ2 patch conf=0
Cc1ccc(-c2csc3ncnc(NCCC(=O)O)c23)cc1C,0,-,-,-,-,
COc1ccc(NC2CCCN(C(=O)c3ccc(C(C)=O)s3)C2)cc1 (stereo not given),0,-,-,-,-,
Cc1ccccc1Nc1nc(N)nc(CSc2ccc(F)cc2)n1,0,-,-,-,-,
CC1CN(S(=O)(=O)c2cccc(C(=O)N(Cc3nnc(-c4ccccc4Cl)o3)C3CC3)c2)CC(C)O1 (stereo not given),0,-,-,-,-,
COc1cccc(/C=N/NC(=O)c2c(-c3ccccc3)noc2C)c1O,0,-,-,-,-,
COc1ccc(CNn2c(-c3cccs3)nc3ccccc3c2=O)cc1OC,-9.2,0,-40%,0,0,KCNQ2 patch conf=+
CCc1cc(/C(Cc2ccccn2)=N\O)c(O)cc1O,0,-,-,-,-,
COc1cc(CNCCc2c[nH]c3ccccc23)cc(Cl)c1OCC(N)=O,0,0,-,-,-,
